PubChem BioAssay (NCI)
About 79,000 compounds went through this panel and 15% of them were active in at least one assay; those are over-represented in the sample as a whole. Activity calls are given as the source filed them. Rule as the data show it: active = growth inhibition above about 70%; inactive = the rest.

Columns and labels:
[1] = NCI Yeast Anticancer Drug Screen. Data for the rad50 strain (AID 155);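 also: 0% = growth of vehicle-only cultures of the same strain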; settings: S. cerevisiae rad50 strain growth inhibition; at 50.0 µM; hits give high values
Summary of the method: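 Compounds were tested on a yeast strain with an engineered DNA damage repair alteration; the reported value is growth inhibition normalised to vehicle treatment.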

[2] = NCI Yeast Anticancer Drug Screen. Data for the mec2-1 strain (AID 157); settings: S. cerevisiae mec2-1 strain, at 50.0 µM, hits give high values
Summary of the method: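 mec2-1 yeast strain, carrying an alteration in DNA damage repair or cell cycle control, was exposed to compounds; growth inhibition was measured relative to vehicle-treated controls.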

[3] = NCI Yeast Anticancer Drug Screen. Data for the sgs1 mgt1 strain (AID 161);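 also: 0% = growth of cultures given vehicle only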; settings: S. cerevisiae sgs1 mgt1 strain, at 50.0 µM, hits give high values
Summary of the method: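 Growth of a repair-deficient yeast mutant was monitored after compound treatment and expressed as inhibition relative to vehicle-treated cultures.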

[4] = NCI Yeast Anticancer Drug Screen. Data for the cln2 rad14 strain (AID 165);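 also: 0% = growth equal to vehicle treated cultures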; settings: S. cerevisiae cln2 rad14 strain, at 50.0 µM, hits give high values
Summary of the method: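 Yeast carrying cln2 and rad14 alterations (cell cycle control and DNA damage repair) were exposed to compounds. Growth inhibition was measured against vehicle-treated controls.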

[5] = NCI Yeast Anticancer Drug Screen. Data for the bub3 strain (AID 167); settings: S. cerevisiae bub3 mutant strain, at 50.0 µM, hits give high values
Summary of the method: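 Growth of a checkpoint-deficient yeast mutant is measured after compound exposure. Values represent inhibition relative to vehicle.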

[6] = NCI Yeast Anticancer Drug Screen. Data for the mlh1 rad18 strain (AID 175); settings: S. cerevisiae mlh1 rad18 strain growth inhibition; at 50.0 µM; hits give high values
Summary of the method: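 Growth inhibition of the yeast strain was measured after compound exposure and expressed relative to vehicle-treated controls. The strain carries defined defects in DNA damage repair.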

Measured: growth inhibition

CN(C)C(=O)c1ccc([N+](=O)[O-])cc1
inactive: [1] 21.1% | [2] 6.4% | [3] 11.8% | [4] 12.1% | [5] -4.75% | [6] -23.4%

CC(=O)c1ccc(NC(=O)/C(=N\NC(N)=O)C(C#N)CC(C)(C)C=O)cc1 (configuration not stated)
inactive: [1] 29.3% | [2] 17.4% | [3] -2.55% | [4] 21.1% | [5] 33.6% | [6] 16.6%

CC(=O)Nc1ccc(F)cc1
inactive: [1] -38.3% | [2] -25.7% | [3] -5.3% | [4] 4% | [5] -19.5% | [6] -13.1%

CCN(CC)c1ccc(CO)cc1
inactive: [1] 7.65% | [2] 4.8% | [3] -22.8% | [4] -9.85% | [5] -1.05% | [6] -13.2%

COC(=O)c1ccccc1NC(=O)c1cc(C(=O)O)c(C(=O)Nc2ccccc2C(=O)OC)cc1C(=O)O
inactive: [1] 0.75% | [2] 10.2% | [3] 4.95% | [4] 4.35% | [5] -3.7% | [6] 23.1%

CC(C)(CCCCC(C)(C)C1NC(=O)N1)C1NC(=O)N1
inactive: [1] -42.6% | [2] -7.4% | [3] -67.9% | [4] -46.5% | [5] -9.1% | [6] -43.1%

O=CNCC1(c2ccccc2)CCNCC1
inactive: [1] 2.25% | [2] -3.25% | [3] 8.05% | [4] -1.7% | [5] 4.4% | [6] -4.6%

COc1ccc(N=Nc2ccc(OC)cc2C)c(C)c1
inactive: [1] 1.7% | [2] -2.3% | [3] 1.9% | [4] -4.7% | [5] 10% | [6] 7.15%

CC1C(c2ccccc2)OC(c2ccccc2)N1C (configuration not stated)
inactive: [1] 3.25% | [2] -6.55% | [3] 21.4% | [4] 55.4% | [5] 9.7% | [6] -15.2%

CC(=O)c1ccc(I)cc1
inactive: [1] 5.15% | [2] -11.7% | [3] 24.6% | [4] 13.8% | [5] 14.1% | [6] 18.1%

CC(=O)OCCOCN1C(=O)CC(=O)NC1=O
inactive: [1] -10.2% | [2] -10.6% | [3] -4.5% | [4] -5.45% | [5] -22.3% | [6] -30.2%

O=C(c1ccc(F)cc1)c1ccc2ccccc2c1C(=O)O
inactive: [1] 4.4% | [2] 7.65% | [3] 13.1% | [4] 14.3% | [5] 38.2% | [6] -11.3%

CCCCCC1(C=O)C(=O)NC(=O)N1C (configuration not stated)
inactive: [1] 2.25% | [2] -5.45% | [3] -1.45% | [4] -0.45% | [5] -0.05% | [6] -8.2%

CC(=O)Oc1cccc2c1C(=O)c1ccccc1C2=O
inactive: [1] 30% | [2] 5.3% | [3] 22.4% | [4] -4.2% | [5] 11.3% | [6] -10%

Cc1cc(N(CCC#N)S(=O)(=O)c2ccccc2)ccc1C=O
inactive: [1] 25.9% | [2] -34.1% | [3] 13.9% | [4] -9.05% | [5] -9.15% | [6] -4.15%

OCCSCCCCCSCCO
inactive: [1] -2.6% | [2] -7.7% | [3] -7.3% | [4] -2.15% | [5] -7.4% | [6] -15.3%

CC1CCN(C(=S)[S-])CC1.CC1CCN(C(=S)[S-])CC1.[Zn]
inactive: [1] 58.9% | [2] 9.05% | [3] 54.2% | [4] 34.2% | [5] 5.85% | [6] 32.9%

Cc1ccc2ccccc2c1CC(=O)O
inactive: [1] 28.8% | [2] 36.6% | [3] 31.5% | [4] 31.7% | [5] 38.8% | [6] 39.2%

COC1=C(OC)C(=O)C(C(=O)CCCCC(=O)O)=C(C)C1=O
inactive: [1] 4.8% | [2] 0.5% | [3] 8.5% | [4] -35.4% | [5] 2.9% | [6] 13.9%

COc1ccc(N2C(=O)C3c4[nH]c5ccccc5c4C4CCCCCCCCCC4C3C2=O)cc1 (configuration not stated)
inactive: [1] -6.15% | [2] -25.9% | [3] 0% | [4] -39.6% | [5] -15.3% | [6] -30.2%

Nc1ccc(C(=O)NN2C(=O)C(Cl)C2c2cc(Br)ccc2O)cc1 (configuration not stated)
inactive: [1] 29.1% | [2] 11.6% | [3] 30.7% | [4] -32.1% | [5] 29.1% | [6] 10.8%

CCCCOC(=O)c1cc2ccccc2oc1=O
inactive: [1] 34.5% | [2] 9.9% | [3] 25.1% | [4] 15.7% | [5] 27.2% | [6] 34%

COc1ccc(C2COc3c(ccc(OC)c3OC)C2=O)cc1OC (configuration not stated)
inactive: [1] -20.7% | [2] -1% | [3] -1.2% | [4] -6.5% | [5] -0.5% | [6] -18.5%

O=c1[nH]c(=O)n(C2OC(COP(=O)(O)OP(=O)(O)OC3OC(CO)C(O)C(O)C3O)C(O)C2O)cc1F (configuration not stated)
inactive: [1] 1.15% | [2] 3.65% | [3] 8.8% | [4] 18.9% | [5] -15.3% | [6] 9.85%

CC(C)(CO[C@H]1C[C@H]2CC[C@@]1(C)C2(C)C)[N+](=O)[O-]
inactive: [1] 25.4% | [2] -7% | [3] 50% | [4] -17.4% | [5] 12.9% | [6] 18.4%

CS(=O)(=O)Nc1ccc(C(=O)CCN2CCCCCC2)cc1
inactive: [1] -4.35% | [2] 8.9% | [3] -28.9% | [4] -6.6% | [5] -27.5% | [6] -23.1%

CCNC(=O)c1csnn1
inactive: [1] -6.55% | [2] -5.6% | [3] -5.95% | [4] 12.5% | [5] -18.1% | [6] 2%

CCCN(CCN(CC)CC)C(=O)N(CC)CC
inactive: [1] -11% | [2] 14.3% | [3] 3.2% | [4] -19.1% | [5] 6.35% | [6] -17.6%

[N-]=[N+]=N[Si](c1ccccc1)(c1ccccc1)c1ccccc1
inactive: [1] -17.1% | [2] -11.4% | [3] 2.35% | [4] 7.6% | [5] -7.7% | [6] 7.25%

Cc1ccc(S(=O)(=O)OCC2(COS(=O)(=O)c3ccc(C)cc3)CCC2)cc1
inactive: [1] -7.8% | [2] -7.75% | [3] 0.25% | [4] -8.95% | [5] 16% | [6] -15%

C=CCNC(=S)N1CC(C)C(=O)Nc2ccccc21 (configuration not stated)
inactive: [1] -26.1% | [2] -18.2% | [3] -29.9% | [4] 6.6% | [5] 11.3% | [6] -14.4%

O=c1cc([N+](=O)[O-])c2c([nH]1)CCC2
inactive: [1] -5.3% | [2] 1.3% | [3] 12.8% | [4] -27.8% | [5] -6.15% | [6] -0.5%

Nc1cc2cn[nH]c2cc1N
inactive: [1] -10.6% | [2] 4.75% | [3] 4.4% | [4] -8.75% | [5] 9.3% | [6] 25.6%

O=CC(=O)c1ccccc1O
inactive: [1] 30.1% | [2] 36.6% | [3] 44.9% | [4] 18.3% | [5] 37%
active: [6] 75.7%

NC(=O)CNC(=O)CN1C(=O)c2ccccc2C1=O
inactive: [1] 9.05% | [2] -14.6% | [3] -13.1% | [4] 8.65% | [5] 2.1% | [6] -4.2%

O=P12N(CCN1c1ccccc1)CCN2c1ccccc1
inactive: [1] -26.4% | [2] -34.1% | [3] -13.8% | [4] 19.6% | [5] 10.2% | [6] -25.5%

CCN1c2ccccc2CC(CCN(C)Cc2ccccc2)(C(N)=O)c2ccccc21 (configuration not stated)
inactive: [1] 26.1% | [2] -1.15% | [3] -7.7% | [4] 7.45% | [5] 5.3% | [6] -6.05%

CCSCC1C(=O)C23C(O)C1CCC2C12COC3(O)C(O)C1C(C)(C)CCC2O (configuration not stated)
inactive: [1] 16.6% | [2] 18.4% | [3] 7.45% | [4] 10.9% | [5] 2.4% | [6] 7.05%

O=S(=O)(SSS(=O)(=O)c1ccc(Cl)c(Cl)c1)c1ccc(Cl)c(Cl)c1
inactive: [1] 7.8% | [2] 4.05% | [3] 5.85% | [4] -3.45% | [5] 3.65% | [6] 11.7%

COc1c(NC(=O)c2ccc(Cl)c(Cl)c2)cccc1[N+](=O)[O-]
inactive: [1] 7.6% | [2] -9.1% | [3] 3.35% | [4] -2.85% | [5] 1.3% | [6] -1.3%

COC(=O)[C@H]1C=C[C@@H](C)n2c(=O)c3cc4ccccc4cc3c(=O)n21
inactive: [1] -21.2% | [2] -1.55% | [3] -18.9% | [4] -7.95% | [5] -24% | [6] -18.2%

CCCCC(CC)(SC(CC)C(N)=O)C(N)=O (configuration not stated)
inactive: [1] -2.2% | [2] -0.55% | [3] 16.9% | [4] 20.1% | [5] 5.75% | [6] -5%
